Assay outcomes: PubChem, several laboratories
Shown are actives, neighbours in structure and some others; about 3.2% of the full set was active somewhere.
Rce1 inhib: blocks yeast Ras-converting enzyme | Q03530 | yeast membranes, quenched prenylated peptide cleavage fluorescence | calls only | hit rate 0.27% among 290,000 | AID 2563;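 active = fall in fluorescence gain of 50% or more versus controls, with final raw signal at or below 3038400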;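 note: plate controls were neutral control wells for no effect and wells lacking membranes for full effect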
CHT inh: inhibits the human high affinity choline transporter | Q9GZV3 | CHT-expressing cells, membrane potential dye, choline response; hits give low values | B-score at 10 µM | hit rate 0.86% among 310,000 | AID 488975;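 active = B-score over 3 SD under the library average, and starting fluorescence ratio not unusually high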;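 note: choline stimulus applied at its EC90 after an EC20 pre-addition; B-score computed on integrated fluorescence ratio after choline addition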
Target sequence (Q9GZV3 whole entry, looked up): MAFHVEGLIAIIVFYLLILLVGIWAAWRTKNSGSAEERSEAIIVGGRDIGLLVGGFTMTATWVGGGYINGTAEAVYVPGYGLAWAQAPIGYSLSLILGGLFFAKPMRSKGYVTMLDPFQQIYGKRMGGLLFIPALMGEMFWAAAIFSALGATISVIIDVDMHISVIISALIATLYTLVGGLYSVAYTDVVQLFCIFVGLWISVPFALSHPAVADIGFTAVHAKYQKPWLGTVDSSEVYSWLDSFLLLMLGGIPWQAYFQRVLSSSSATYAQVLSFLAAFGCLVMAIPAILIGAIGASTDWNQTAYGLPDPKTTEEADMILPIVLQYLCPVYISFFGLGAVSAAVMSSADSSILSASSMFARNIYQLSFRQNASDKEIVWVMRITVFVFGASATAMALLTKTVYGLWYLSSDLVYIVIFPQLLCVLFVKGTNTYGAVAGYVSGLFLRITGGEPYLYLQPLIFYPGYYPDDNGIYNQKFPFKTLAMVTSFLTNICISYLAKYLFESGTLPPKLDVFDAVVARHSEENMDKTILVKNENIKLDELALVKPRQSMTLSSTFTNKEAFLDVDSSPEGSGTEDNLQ
CHT PAM: human CHT allosteric activation; Q9GZV3; CHT-expressing cells, membrane potential dye, choline EC20; hits give high values; LV-AA mutant CHT in HEK293 cells; B-score at 10 µM; hit rate 0.49% among 310,000;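 active = initial fluorescence not abnormally high and integrated response B-score, plate-corrected, over 3 SD above library mean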
ANO1 activ: mouse TMEM16A channel activation, primary screen. Q8BHY3. HEK293 TMEM16A/YFP-H148Q/I152L, iodide quench fluorescence; hits give low values. B-score at 10 µM. hit rate 0.3% among 340,000. AID 623877;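 active = fluorescence-ratio B-score plate-corrected deviation score at least 3 library SD below zero, with starting fluorescence score within 5 deviations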;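 note: channel opened by trigger with iodide after compound preincubation; score built on the fluorescence ratio of max minus min over baseline; more negative score means more quench and so TMEM16A activation or potentiation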
ANO1 block: blocks the mouse calcium-activated chloride channel TMEM16A; Q8BHY3; HEK293 TMEM16A/YFP iodide influx fluorescence, ionomycin; normalized B-score (activity score, 25-100; higher = stronger inhibition) at 10 µM; hit rate 1.2% among 310,000;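 active = ratio plate-corrected score three or more library SD toward inhibition, starting fluorescence score within five deviations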;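 note: score derived from kinetic fluorescence span divided by baseline fluorescence per well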
Kir21 block: inhibitors of mouse Kir2.1 inward-rectifier potassium channel; hit rate 0.85% among 310,000; AID 1672; P35561; HEK293-Kir2.1, FluxOR thallium flux fluorescence; hits give low values; B-score at 10 µM;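 active = fluorescence ratio B-score at or below minus 3 SD of library scores, with starting-brightness B-score within 2 SD, cut at about -4.2 in these data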;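 note: channel flux triggered by added potassium and thallium sulfate stimulus; B-score of peak minus minimum fluorescence over baseline after thallium stimulus; more negative B-score means stronger Kir2.1 block with less thallium influx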
TMEM16A reconf: re-confirmation of mouse TMEM16A chloride channel inhibitors. shares compounds with ANO1 block. HEK293 TMEM16A/YFP-H148Q, iodide quench fluorescence; ionomycin added to raise cell calcium. inhibition, % at 10 µM. hit rate 39% among 2,300. AID 652189;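 active = mean duplicate percent inhibition, scaled so buffer wells are 0 and the reference blocker 100, over three buffer SD above buffer mean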
TMEM16A Ca cntr: calcium mobilization counter-screen hit for TMEM16A inhibitor series. shares compounds with ANO1 block. TMEM16A/YFP HEK293, Fluo4 calcium mobilization. calcium response (% of ionomycin), % at 10 µM. hit rate 2% among 2,300. AID 652231;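 active = duplicate-averaged calcium signal over 20% of the ionomycin maximum, relative to buffer baseline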;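 note: each well's signal is peak minus trough fluorescence divided by its pre-addition baseline; 0% = buffer wells and 100% = ionomycin wells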
YFP-HEK293 quench: parental YFP-HEK293 iodide quench counter-screen activity. shares compounds with ANO1 block. ionomycin. YFP ratio F(max-min)/F0 at 10 µM. 2,300 tested, under 10 active. AID 652233;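 active = yellow fluorescent protein signal ratio exceeding the buffer control mean by over 5 SD of those controls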;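 note: ratio is mean of duplicate wells from kinetic YFP trace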
ClC-1 rat inh: selectivity of TMEM16A inhibitors: inhibition of rat ClC-1 chloride channel; shares compounds with ANO1 block; CHO ClC-1-YFP, iodide influx fluorescence quench; iodide control reads 0, buffer control 100; ratio percent, % at 10 µM; 2,300 tested, under 10 active; AID 652236;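 active = duplicate-mean ratio percent above the mean of iodide-only control wells, which defines zero, plus 5 of their SD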;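 note: higher percent means stronger block of ClC-1 iodide influx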
* hit, by the source's call.

Cc1cc(O)c(C(C)C)cc1N=Nc1ccccc1C(=O)O was read as Rce1 inhib inactive, CHT inh inactive, CHT PAM inactive, ANO1 activ inactive, ANO1 block inactive, Kir21 block -1.4, TMEM16A reconf 38%*, TMEM16A Ca cntr inactive, YFP-HEK293 quench -0.73 and ClC-1 rat inh -8.
CCCn1c2ccccc2c2nnc(SCC(=O)Nc3ncccn3)nc21 was read as Rce1 inhib inactive, CHT inh inactive, CHT PAM inactive, ANO1 activ inactive, ANO1 block 100*, Kir21 block 0.42, TMEM16A reconf inactive, TMEM16A Ca cntr inactive, YFP-HEK293 quench -1.2 and ClC-1 rat inh -6.
Screening CCOC(=O)c1[nH]c(C)c(C(=O)Nc2ccc3c(c2)CCC3)c1C returned Rce1 inhib inactive, CHT inh inactive, CHT PAM inactive, ANO1 activ inactive, ANO1 block inactive and Kir21 block 0.82.
Screening CCO[C@@H]1OC(C(=O)N2CCOCC2)=C[C@H](c2ccccc2)[C@H]1CCCO returned Rce1 inhib inactive, CHT inh inactive, CHT PAM inactive, ANO1 activ inactive, ANO1 block inactive and Kir21 block -1.8.
For CC(=O)c1sc(-c2ccc(F)cc2)cc1NS(=O)(=O)c1ccccc1 the results were Rce1 inhib inactive, CHT inh inactive, CHT PAM inactive, ANO1 activ inactive, ANO1 block inactive and Kir21 block 1.9.
For COc1ccccc1N1CCN(C(c2ccc(Cl)cc2)c2nnnn2C(C)(C)C)CC1 (configuration not stated) the results were Rce1 inhib inactive, CHT inh inactive, CHT PAM inactive, ANO1 activ inactive, ANO1 block 100*, Kir21 block 0.05, TMEM16A reconf inactive, TMEM16A Ca cntr inactive, YFP-HEK293 quench -1.2 and ClC-1 rat inh -22.
For CCOc1ccc(CN(C)C(=O)[C@H](Cc2ccccc2)NC(=O)OCc2ccccc2)cc1OC the results were Rce1 inhib inactive, CHT inh inactive, CHT PAM inactive, ANO1 activ inactive, ANO1 block 25*, Kir21 block -2.5, TMEM16A reconf inactive, TMEM16A Ca cntr inactive, YFP-HEK293 quench -1.1 and ClC-1 rat inh -7.
`COc1ccc(-n2cc(C(=O)c3cc(Cl)ccc3O)cc(C#N)c2=O)cc1` gave Rce1 inhib inactive, CHT inh inactive, CHT PAM inactive, ANO1 activ inactive, ANO1 block inactive and Kir21 block 0.5.
Cn1c(Oc2ccc(F)cc2)c(C=O)c2ccccc21 was read as Rce1 inhib inactive, CHT inh inactive, CHT PAM inactive, ANO1 activ inactive, ANO1 block inactive and Kir21 block -2.5.
